Drawing on PubChem BioAssay AID485347 (National Center for Advancing Translational Sciences (NCATS), 2010), this text covers potentiation for 59 compounds.

SMILES strings stand for the structures. Values joined by “and” are separate entries in the source; they are usually repeats but may differ in a detail not shown here. Identical values can stand only once. Hit rate of the full screen: of about 340,000 compounds, about 1,200 (0.35%) were called active.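 Rule for the calls: active = potentiation over 3 SD above the plate norm (cut at about 30% in these data); inactive = the rest.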 For the sample, actives were picked, then their nearest neighbours and some compounds at random. Some compounds were tested as several samples or in several runs, with calls that do not always agree.

Chain of D(2) dopamine receptor (Homo sapiens) (P14416 whole entry, looked up): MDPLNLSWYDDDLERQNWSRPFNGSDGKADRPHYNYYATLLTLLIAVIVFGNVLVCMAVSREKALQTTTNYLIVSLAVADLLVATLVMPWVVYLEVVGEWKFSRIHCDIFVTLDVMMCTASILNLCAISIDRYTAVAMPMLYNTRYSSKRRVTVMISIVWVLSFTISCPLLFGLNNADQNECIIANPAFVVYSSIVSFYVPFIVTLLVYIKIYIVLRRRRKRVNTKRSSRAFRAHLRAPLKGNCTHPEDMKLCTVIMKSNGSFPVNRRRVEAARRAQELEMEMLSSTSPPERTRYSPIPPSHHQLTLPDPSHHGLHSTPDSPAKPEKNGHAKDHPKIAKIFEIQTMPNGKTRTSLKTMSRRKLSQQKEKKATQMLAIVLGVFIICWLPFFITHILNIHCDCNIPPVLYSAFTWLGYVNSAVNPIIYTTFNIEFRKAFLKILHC

This test concerns the target D(2) dopamine receptor (Homo sapiens) (UniProt P14416). Description: HTS Assay for Positive Allosteric Modulators of the Human D2 Dopamine Receptor: Primary Screen for Potentiators. Note: 0% is about no effect. Particulars: HEK293 T-REx D2, calcium flux, EC20 dopamine potentiation; at 10 µM; stronger effect = higher value. The method in brief: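 Cells plated with tetracycline inducer and held overnight at 30 C; calcium dye loaded 30–90 min at room temperature; baseline taken, compound added and read 180 s; EC20 dopamine then added and read 180 s.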
For the compound `CC(=O)NCCC(=O)Nc1cc(S(=O)(=O)N2CCCCC2)ccc1Oc1cccc(C)c1`, the potentiation was -0.184% (inactive).

In the case of `CCc1nn(CC(=O)N2CCN(c3cccc(C(F)(F)F)c3)CC2)c(=O)c2cc3occc3n12`, the potentiation was 4.66% (inactive).

Turning to `COc1ccc(C(C)=O)cc1CSc1nc2nc(C)cc(C)n2n1`, the potentiation is 34.5% (active).

Consider `Cn1c(=O)[nH]c(=O)c2c1nc(N1CCCCCC1)n2CC(=O)c1ccccc1`, for which the potentiation is -3.5% (inactive).

Regarding `CCOC(=O)Cc1csc(NC(=O)CSc2ccc(Br)cc2)n1`, the potentiation was -0.963% (inactive).

For `O=C(NCCCN1CCCC1=O)c1ccc(S(=O)(=O)Nc2ccccc2)cc1`, the potentiation was 3.61% (inactive).

Consider `CCOC(=O)N1CCC(c2cc(=O)n(-c3ccccc3)[nH]2)CC1`, for which the potentiation was 49.5% (active).

Turning to `FC(F)Oc1ccccc1C1CC(c2ccc(Br)s2)Nc2ncnn21` (centres undefined), the potentiation is 31.8% (active).

`CC(=O)Nc1cccc(C(=O)OCC(=O)Nc2nnc(-c3ccccc3)o2)c1`: the potentiation was 4.87% (inactive).

Consider `CCN(CC(=O)Nc1ccccc1OC)C(=O)Cn1cnc2ccccc2c1=O`, for which the potentiation was 11.8% (inactive).

Take `CCn1c2ccccc2c2cc(NC(=O)COc3ccc(C)cc3C)ccc21`: the potentiation was -13% (inactive).

`Cc1[nH]c2ccccc2c1C(=O)COC(=O)c1c(-c2ccccc2)noc1C`: the potentiation was 8.38% (inactive).

Consider `CCN(CC)S(=O)(=O)c1ccc2[nH]cc(C(=O)NCCc3ccccc3)c(=O)c2c1`, for which the potentiation was -2.89% (inactive) and 46.8% (active).

Regarding `CCOc1cc2c(cc1OCC)C(C(=O)O)C(c1ccc(OC)c(O)c1)N(C)C2=O` (centres undefined), the potentiation was -25.6% (inactive).

As for `CN(Cc1ccccc1)S(=O)(=O)c1ccc(F)c(C(=O)Nc2cccc(Cl)c2Cl)c1`, the potentiation is -2.84% (inactive).

As for `Cc1ccc(C(=O)CSc2nc3ccccc3c(=O)n2N)o1`, the potentiation is 2.64% (inactive).

Consider `Cc1c(NC(=O)CSc2cccc3cccnc23)c(=O)n(-c2ccccc2)n1C`, for which the potentiation is 13.1% (inactive).

Take `CCOC(=O)N1CCc2c(sc(NCc3cccc(F)c3)c2C(=O)Nc2ccccc2OCC)C1`: the potentiation is -0.26% (inactive).

Take `COc1ccccc1CNC(=O)C(=O)NCC(c1ccco1)S(=O)(=O)c1ccc(F)cc1` (centres undefined): the potentiation is 11.5% (inactive).

In the case of `COc1cccc(C(c2c(O)cc(C)n(Cc3ccco3)c2=O)N2CCN(c3ccccc3)CC2)c1` (centres undefined), the potentiation is -2.97% (inactive).

Turning to `CCOC(=O)Cc1csc(NC(=O)CN(C)S(=O)(=O)c2ccc3c(c2)CCC(=O)N3)n1`, the potentiation was 43% (active).

Consider `CCN(CC(=O)Nc1ccccc1OC)C(=O)CC1CC2CCC1C2` (centres undefined), for which the potentiation was 5.39% (inactive).

With `Cc1ccc2c(=O)c(C(=O)c3ccc(F)cc3)cn(CC(=O)NC3CCCCC3)c2n1`, the potentiation is -9.33% (inactive).

As to `COc1cccc(Cn2c(SCc3ccc(C(=O)N4CCCCC4)cc3)nc3ccncc32)c1`, the potentiation is 0.981% (inactive).

In the case of `O=C(NCc1ccccn1)c1c(O)c2c([nH]c1=O)CCCC2`, the potentiation is 4.39% (inactive).

With `O=C(Nc1c(-c2ccc(F)cc2)nc2ccccn12)c1cccc(F)c1`, the potentiation was 12.9% (inactive).

Take `Cc1cccc(C(CC(=O)NCC2(c3ccccc3)CCCC2)c2ccccc2)c1O` (centres undefined): the potentiation was 8.89% (inactive).

Consider `CCOc1ccc(S(=O)(=O)Nc2ccc(C(=O)NCCCN3CCCC3=O)cc2)cc1`, for which the potentiation was 11.5% (inactive).

Consider `CC(=O)Nc1ccc(S(=O)(=O)Nc2cccc(NC(=O)C(C)(C)C)c2)cc1`, for which the potentiation is 0.479% (inactive).

Regarding `Cc1cccc(NC(=O)C2CCN(S(=O)(=O)c3c(C)noc3/C=C/c3ccco3)CC2)c1`, the potentiation is 2.71% (inactive).

Consider `Cc1cccc(Cn2c(=O)n(CCC(=O)NCCc3ccc(Cl)cc3)c(=O)c3sccc32)c1`, for which the potentiation was 13% (inactive).

Consider `COc1ccccc1N1CCN(c2ncnc3sc(C)c(-c4ccccc4)c23)CC1`, for which the potentiation was 37.8% (active).

Regarding `COc1ccc(C2=NOC(C(=O)NCc3ccco3)C2)cc1OC` (centres undefined), the potentiation was 32.1% (active).

Consider `C=CCn1c(SCn2nnc3ccccc3c2=O)nnc1-c1ccc(Cl)cc1`, for which the potentiation was 3.09% (inactive).

Turning to `CCOC(=O)c1ccc(NC(=S)N2CCCC2)cc1`, the potentiation is 8.15% (inactive).

On to `Cc1ccc(SCc2cc(=O)[nH]c(N3CCCCC3)n2)cc1`, for which the potentiation is -9.08% (inactive).

In the case of `CCn1c2ccccc2c2cc(CN3CCN(Cc4cccc(Cl)c4)CC3)ccc21`, the potentiation was -11.2% (inactive).

On to `CCCCc1nn2c(=O)cc(COC(=O)c3ccccc3NC(=O)C(C)(C)C)nc2s1`, for which the potentiation is 9.21% (inactive).

Regarding `CC(C)c1c(C(=O)N/N=C/c2ccc(-c3ccccc3)cc2)nnn1-c1nonc1N`, the potentiation is 4.04% (inactive).

Take `Cc1ccc(NC(=O)CSc2nc3c([nH]c4ccccc43)c(=O)n2-c2ccccc2)cc1Cl`: the potentiation is 0.276% (inactive).

In the case of `CSc1ccc(CCNC(=O)c2ccc3c(c2)nc2n3CCOC2)cc1`, the potentiation is 8.52% (inactive).

For the compound `Cc1ccccc1-c1nc(SCC(=O)N(C)c2ccccc2)c2c(=O)n(C)c(=O)n(C)c2n1`, the potentiation was -12.5% (inactive).

`Cc1sc2nc(CC(N)=O)[nH]c(=O)c2c1-c1ccccc1`: the potentiation is 9.95% (inactive).

As to `CN(C)CCCn1c(-c2ccc(Cl)cc2)csc1=Nc1ccccc1`, the potentiation is -16.7% (inactive).

`CN(c1ccc(C(=O)NCc2ccccn2)cc1)S(C)(=O)=O`: the potentiation was 42.4% (active).

For the compound `CCc1nn(CC(=O)Nc2cccc(C)c2C)c(=O)c2cc3sccc3n12`, the potentiation was 8.71% (inactive).

Turning to `COc1cccc(CNC(=O)CCC(=O)N2CC3CCCN3c3ccccc32)c1` (centres undefined), the potentiation is -3.32% (inactive).

In the case of `Nc1nonc1-n1nnc(C(=O)N/N=C/C2CCCCC2)c1-c1ccccc1`, the potentiation was 38.6% (active).

For the compound `Cn1c(=O)[nH]c(=O)c2c1nc(NCCc1ccccc1)n2Cc1ccc(F)cc1`, the potentiation is -10.3% (inactive).

`Cn1c(=O)[nH]c(=O)c2c1nc(NCCCn1ccnc1)n2Cc1cccc(Br)c1`: the potentiation is 40% (active).

Consider `O=C(NCc1cc(F)cc(C(F)(F)F)c1)C1CCC(=O)N(C2CCCC2)C1` (centres undefined), for which the potentiation was 39% (active).

For `COc1cccc(-n2cc(C(=O)NCc3cccc(Cl)c3)c3ccccc3c2=O)c1`, the potentiation was 3.92% (inactive).

Turning to `Cc1ccc(C2C=C(c3ccc(Cl)cc3)Nc3nc(NC(=O)CCC(=O)O)nn32)cc1` (centres undefined), the potentiation is 5.1% (inactive).

As for `COC(=O)COc1ccc(S(=O)(=O)N2CCOCC2)cc1`, the potentiation was -3.49% (inactive).

With `C=CCN1C(=O)C2(OCCCO2)c2cccc(Cl)c21`, the potentiation was 9.19% (inactive).

As for `CC(C)(C)NS(=O)(=O)c1ccc(NC(=O)NC2CCCCC2)cc1`, the potentiation was 38% (active).

Take `COc1ccc(C)cc1NC(=O)COCc1cc(-c2cccs2)on1`: the potentiation was 3.43% (inactive).

For the compound `CC1CC(C)CN(CCCNC(=O)c2csc3c2CCCCC3)C1` (centres undefined), the potentiation was 30.4% (active).

With `COc1ccccc1NC(=O)C1=C(C)Nc2ncnn2C1c1sccc1C` (centres undefined), the potentiation is 14.1% (inactive).
